# According to PubChem BioAssay (EPA / NIEHS):
# Active and inactive are the calls of the source. How the source made its calls: active means hit-call score of the fitted dose curve at least 0.9, where 1 is the maximum; inactive means score below 0.9.
# Test: CEETOX_H295R_MTT_cell_viability: Viability Assessment in the CeeTox HT-H295R MTT Assay (AID 2283718);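 on AC50: curve fitted both ways so AC50 may mark viability loss or gain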
# In short: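 MTT reduction (0.5 mg/ml, 4 h at 37 C; absorbance at 570 and 650 nm) gave viability as background-corrected percent change versus controls. H295R cells had 48 h forskolin (10 uM) prestimulation, then 48 h chemical exposure at 0.1% DMSO.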
SMILES,outcome,AC50
CCCCCCCCOC(=O)c1ccccc1C(=O)OCCCCCCCC,inactive,
CC1=C2C[C@H]3[C@@H](CC=C4C[C@@H](O)CC[C@@]43C)[C@@H]2CC[C@]12O[C@@H]1C[C@H](C)CN[C@H]1[C@H]2C,inactive,
CCC(=O)O[C@H]1CC[C@H]2[C@@H]3CCC4=CC(=O)CC[C@]4(C)[C@H]3CC[C@]12C,,82 µM (active)
Clc1ccc(C(c2ccccc2Cl)C(Cl)(Cl)Cl)cc1 (centres undefined),inactive,
ClC1=C(Cl)[C@]2(Cl)[C@@H]3[C@H]4C[C@H]([C@@H]5O[C@H]45)[C@@H]3[C@@]1(Cl)C2(Cl)Cl,,4.96 µM (active)
Cc1ccccc1CO[C@@H]1C[C@@]2(C(C)C)CC[C@]1(C)O2,inactive,
CCNc1nc(NC(C)C)nc(SC)n1,inactive,
CCC(C)(CC)c1cc(NC(=O)c2c(OC)cccc2OC)on1,,43 µM (active)
CCSC(=O)N(CC)C1CCCCC1,inactive,
